CD40 NFkB inh – CD40 pathway inhibition in BL2 cells. inhibition, % at 10 µM. BL2 NF-kB luciferase reporter, CD40L-induced, 4 h. 83,000 tested, 0.94% active;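 active means mean inhibition of at least 50% with a set share of replicates also reaching that level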
A number is an active result; 0 = inactive; ! = a repeat was not active; [ ] = dose if it differs, or a comment. The entries come from a sample that favours hits as a whole.

SMILES | CD40 NFkB inh
CCCC#Cc1ccc([C@@H]2[C@H](C#N)N(C(=O)C3CCCC3)[C@H]2CO)cc1 | 0
O=C(Cc1ccc2c(c1)OCO2)NN=Cc1ccc([N+](=O)[O-])o1 | 95
O=C(Nc1ccc(Cl)c(Cl)c1)N[C@@H]1CC[C@@H](CCn2cc(C3CCCC3)nn2)O[C@H]1CO | 0
Cc1cc(C)c2nc(C(F)(F)F)c(C#N)c(N)c2c1 | 0
O=C(N/N=C/c1ccc([N+](=O)[O-])o1)C1CCCC1 | 0
C[C@@H]1CN([C@@H](C)CO)C(=O)c2c(c3ccccc3n2C)-c2ccccc2CO[C@@H]1CN(C)Cc1cccc(C(F)(F)F)c1 | 62.4[25 µM]
CC(C)NC(=O)N(C)C[C@H]1Oc2c(cccc2[N+](=O)[O-])C(=O)N(C)C[C@@H]1C | 0
N#C[C@H]1[C@@H](c2ccccc2-c2cccc(F)c2)[C@@H](CO)N1C(=O)NC1CCCC1 | 0
CC(=O)N(C)C[C@@H]1Oc2ccc(NS(C)(=O)=O)cc2CC(=O)N(C)C[C@H]1C | 0
CC(C)NC(=O)Nc1ccc2c(c1)C(=O)N(C)C[C@H](C)[C@@H](CN(C)C(=O)OC(C)(C)C)O2 | 0
COCc1cn(CC[C@@H]2CC[C@@H](NC(=O)Nc3c(C)noc3C)[C@H](CO)O2)nn1 | 0
c1ccc(-c2ccc(-c3ccccn3)nn2)nc1 | 52.1
NC(c1csc(Nc2cc(Oc3ccccc3)ncn2)n1)c1ccccc1Cl (stereo not given) | 0
COc1ccc(-c2cc(-c3ccccc3)c(C#N)c(S(C)=O)n2)cc1 (stereo not given) | 75.9
CSc1nc2c([nH]1)c(=S)n(C)c(=O)n2C | 74
C[C@@H]1CN([C@@H](C)CO)C(=O)Cc2cc(NC(=O)Cn3cnnn3)ccc2O[C@@H]1CN(C)C(=O)Nc1ccc(C(F)(F)F)cc1 | 0
CNC[C@H]1Oc2ccc(NC(C)=O)cc2C(=O)N(C)C[C@H]1C | 0
c1ccc2sc(N3CCOCC3)nc2c1 | 0
CCCNC(=O)C[C@@H]1C[C@H]2c3cc(NC(=O)NC4CCCC4)ccc3O[C@H]2[C@@H](CO)O1 | 0
COc1ccccc1OCC(=O)O | 0
Cc1ccccc1OCC(=O)Nc1cccc(C(=O)O)c1 | 91
CN1C(=O)c2cc(NS(=O)(=O)c3cccc(F)c3)ccc2OC[C@@H]2O[C@H](CC(=O)NCCN3CCCCC3)CC[C@H]21 | 0
Cc1noc(C)c1NC(=O)N(C)C[C@@H]1Oc2ccc(NC(=O)CCCN(C)C)cc2C(=O)N([C@H](C)CO)C[C@H]1C | 0
CC(C)CCC(CCNCc1ccccn1)c1ccc2c(c1)OCO2 (stereo not given) | 0
O=C(C[C@@H]1C[C@@H]2c3cc(NC(=O)c4ccc5c(c4)OCO5)ccc3O[C@@H]2[C@@H](CO)O1)NC1CCCC1 | 0
SMILES | CD40 NFkB inh
Cc1ccccc1-c1ccccc1[C@H]1[C@@H](C#N)N(C(=O)c2ccc(F)cc2)[C@H]1CO | 0
COc1ccc2c3c([nH]c2c1)[C@H](CO)N(C(=O)Nc1ccc(F)cc1)CC31CCN(C(=O)c2ccccc2F)CC1 | 60.0[25 µM]
S=C(CSc1ccccc1)Nc1cccc2ccccc12 | 0
CC(=O)Nc1cccc2c1O[C@H](CN(C)C)[C@H](C)CN(C)C2=O | 0
O=C(Cc1ccncc1)Nc1ccc2c(c1)[C@H]1C[C@@H](CC(=O)N3CCc4ccccc4C3)O[C@H](CO)[C@H]1O2 | 0
CCCCCC(=O)N/N=C/c1ccc([N+](=O)[O-])o1 | 0
COc1ccccc1CN(C)C[C@H]1OCc2ccccc2-c2ccccc2C(=O)N([C@@H](C)CO)C[C@H]1C | 0
O=C1CCCc2cnnn2COCCN1 | 0
O=C(Cc1ccccc1)N1CC[C@H]2[C@H](CO)Nc3ccc(-c4cccc(F)c4)cc3[C@H]21 | 0
COc1cc(NC(=O)c2ccc(-c3c(C)noc3C)c3ccoc23)cc(OC)c1OC | 0
O=S(=O)(c1ccccc1)N1[C@@H]2CNC[C@H]1C2c1ccc(/C=C/c2ccccc2)cc1 (stereo not given in full) | 50.9!
CC(C)(C)[S@](=O)N1Cc2cc(C(=O)N[C@@H]3CCN(Cc4ccccc4)C3)nc(-c3cccc(-c4cncnc4)c3)c2[C@@H]1CCO | 0
O=C(CCS(=O)(=O)c1ccccc1)N(CCCN1CCOCC1)c1nc2ccc(F)cc2s1 | 72
Cn1cnc(S(=O)(=O)N2CC[C@@H]3[C@@H](CO)Nc4ccc(-c5ccccc5F)cc4[C@@H]32)c1 | 0
O=C(Cc1ccccc1)N1CC[C@@H]2[C@@H](CO)Nc3ccc(C#Cc4cccc(F)c4)cc3[C@@H]21 | 0
C[C@H]1CN([C@@H](C)CO)C(=O)c2c(c3ccccc3n2C)-c2ccccc2CO[C@@H]1CN(C)Cc1ccc(F)cc1 | 0
COCCn1c(C)cc(C(=O)COC(=O)c2ccc(Br)o2)c1C | 48.4
C=C[C@@]1(C)CC(=O)[C@]2(O)[C@@]3(C)[C@@H](O)CCC(C)(C)[C@@H]3[C@H](O)[C@H](OC(=O)CCCN3CCN(C)CC3)[C@@]2(C)O1 | 0
COc1ccc2c3c(n(C)c2c1)[C@H](CO)N(CC1CC1)CC31CN(C(=O)c2ccc3c(c2)OCO3)C1 | 0
C[C@@H]1CN([C@@H](C)CO)C(=O)c2ccccc2-c2ccccc2CO[C@@H]1CN(C)C(=O)Cc1ccccc1 | 0
Cc1ccc(S(=O)(=O)N2CC=C(N)N2)cc1 | 0
CCC(=O)N1[C@H](CO)[C@H](c2ccccc2)[C@H]1CN(CC1CCC1)S(C)(=O)=O | 0
COc1ccc(C(=O)N2C[C@H]3[C@@H](c4ccccc42)[C@@H](CO)N3Cc2ccc3c(c2)OCO3)cc1 | 0
COc1ccc(Sc2nnc(-c3ccccc3)cc2C#N)cc1 | 0
C[C@H]1CC(=O)N[C@H](c2ccccc2)C/C=C\C[C@H](c2ccc3c(c2)OCO3)NC1=O | 0
SMILES | CD40 NFkB inh
CCC(=O)N1[C@@H]2c3ccc(-c4ccccc4)c(=O)n3C[C@@H]2[C@@H](CO)[C@@H]1C(=O)N1CCCCC1 | 0
Cc1nnc(N2CCOCC2)c2nn(-c3ccccc3)c(C)c12 | 0
Nn1c(-c2ccccn2)nnc1-c1ccccn1 | 0
CN(C)c1ncnc(N(C)C)c1[N+](=O)[O-] | 0
CCCNC(=O)N1CC2(C1)[C@H](c1ccccc1)[C@H](CO)N2C(=O)CC1CC1 | 0
COc1ccc(CN(CCC(c2ccccc2)c2ccc(OC(C)C)cc2)C(=O)CCl)cc1OC (stereo not given) | 44
C[C@@H]1CN([C@@H](C)CO)C(=O)c2c(c3ccccc3n2C)-c2ccccc2CO[C@H]1CN(C)Cc1ccc(C(F)(F)F)cc1 | 0
Cc1nnc(C)c2c(C)n(/N=C/c3cc(Br)ccc3O)c(C)c12 | 0
C[C@H]1CN([C@@H](C)CO)C(=O)c2c(c3ccccc3n2C)-c2ccccc2CO[C@H]1CN(C)Cc1ccccc1C(F)(F)F | 0
C[C@@H]1CN([C@@H](C)CO)C(=O)c2ccccc2-c2ccccc2CO[C@@H]1CN(C)Cc1ccc(C(F)(F)F)cc1 | 0
